# In the library only some 5.8% were active in any assay of this set; here they are far more common.
# MCF10A rereplic – inducers of DNA re-replication in MCF 10A breast cells. MCF 10A DNA re-replication, Hoechst nuclear intensity, 48 h. Potency, µM (doses to about 46.1 µM), inactives show at the highest dose activity, positive = re-replication, hits mostly activators. 350,000 tested, 2.9% active; also: % of control where 0% means no effect; nearly all actives have a fitted effect of over 50% in size
# KB-3-1 tox – kills parental KB-3-1 adenocarcinoma cells | KB-3-1 viability, CellTiter-Glo ATP luminescence, 72 h | Potency, µM (top dose mostly 46.1 µM), hits mostly cytotoxic | 400,000 tested, 1.4% active; also: % is scaled to controls: 0 for no effect and ±100 for the full control effect; nearly all actives have a fitted effect of over 60% in size
#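 Cytotoxicity measured as CellTiter-Glo luminescence after 72 h at 37 C. Compound titrations were pinned onto drug-naive KB-3-1 parental adenocarcinoma cells grown in DMEM with 10% FBS, and normalized data fitted to concentration-response curves.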
# PINK1 modulator – PINK1 expression modulation. PINK1 immunofluorescence, high-content cytometry, 24 h. Potency, µM (doses to about 76.6 µM), for inactives: at the highest dose activation (PINK1 increase), hits mostly activators. 410,000 tested, 0.2% active; active = well fitted activation curve with a large enough effect; inconclusive = small, poorly fitted or top-dose-only effect; cell line not stated here; also: % of control where 0% means no effect; nearly all actives have a fitted effect of over 65% in size
#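 PINK1 protein, normally rapidly degraded, was detected by immunofluorescence after 24 hour compound treatment of a stable cell line. Titration data (5 concentrations) came from laser-scanning cytometry, with CCCP-treated wells as controls.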
# SW480 rerep – inducers of DNA re-replication in SW480 colon cancer cells. 340,000 tested, 1.8% active. SW480 DNA re-replication, Hoechst DNA content imaging, 48 h. Potency, µM (highest dose often 46.1 µM), for inactives: at the top dose re-replication activation, actives largely listed as activators; also: % of control where 0% means no effect; nearly all actives have a fitted effect of over 55% in size
#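 Hoechst fluorescence of nuclei (405 nm excitation, 500-530 nm emission) measured by plate-scanning imager after 48 hr compound exposure at 37 C; re-replication scored as increased number of nuclei with elevated intensity.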
# KB-V1 cytotox – kills drug-selected multidrug resistant KB-V1 cells; KB-V1 MDR cells viability, CellTiter-Glo, 72 h; Potency, µM (doses to about 46.1 µM), most hits filed as cytotoxic; 400,000 tested, 3.4% active; AID 1347076; also: % is scaled to controls: 0 for no effect and ±100 for the full control effect; nearly all actives have a fitted effect of over 60% in size
#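 Following 72 h at 37 degrees C with compound, KB-V1 cell viability was read by CellTiter-Glo luminescence, medium being phenol-red-free DMEM plus 10% FBS; concentration-response parameters came from normalized, curve-fitted qHTS data.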
# 12-LOX inh – ALOX12 (human) lipoxygenase inhibition. P18054. purified 12hLO, xylenol orange hydroperoxide absorbance. Potency, µM (titrated, usually from 108 µM), inactives show at the top dose activity change, negative = inhibition, most hits filed as inhibitors. 580,000 tested, 1.1% active. AID 1671190; also: % is scaled to controls: 0 for no effect and ±100 for the full control effect
# Target sequence (P18054 whole entry, looked up): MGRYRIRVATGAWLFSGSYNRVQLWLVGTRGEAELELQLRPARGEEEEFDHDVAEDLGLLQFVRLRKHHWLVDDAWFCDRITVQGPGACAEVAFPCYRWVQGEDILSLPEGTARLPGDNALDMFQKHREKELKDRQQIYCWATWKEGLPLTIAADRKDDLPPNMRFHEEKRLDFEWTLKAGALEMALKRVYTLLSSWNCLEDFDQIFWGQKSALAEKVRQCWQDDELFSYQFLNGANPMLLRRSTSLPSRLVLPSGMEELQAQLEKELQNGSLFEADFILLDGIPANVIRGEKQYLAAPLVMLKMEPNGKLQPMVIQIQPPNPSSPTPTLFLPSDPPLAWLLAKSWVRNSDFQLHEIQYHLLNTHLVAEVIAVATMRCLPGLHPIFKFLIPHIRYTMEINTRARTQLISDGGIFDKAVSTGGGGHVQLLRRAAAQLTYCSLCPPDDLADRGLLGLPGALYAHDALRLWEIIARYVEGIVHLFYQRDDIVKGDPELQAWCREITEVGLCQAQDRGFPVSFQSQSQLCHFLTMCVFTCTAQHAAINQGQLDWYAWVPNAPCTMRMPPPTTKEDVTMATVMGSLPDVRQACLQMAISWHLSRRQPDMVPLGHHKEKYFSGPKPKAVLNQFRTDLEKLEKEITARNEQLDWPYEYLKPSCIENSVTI
#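 Hydroperoxide product was detected by ferrous iron/xylenol orange as the 573 to 405 nm absorbance ratio. Arachidonic acid at 40 uM (final) was turned over for 30 min at room temperature by 150 nM human 12hLO, pH 7.0 Hepes buffer, after 15 min compound preincubation.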
# * = called active by the depositor; i = inactive; ? = inconclusive; . = no result given; [ ] = remark or other dose. Unless noted, calls follow the shape of the dose curve; as a rule, active = well fitted curve in the direction sought with a large enough effect; inconclusive = small, poorly fitted or top-dose-only effect, or another doubt; inactive = no such curve, though single readings can be large; an effect the other way counts as inactive or inconclusive. Potency is read from the fitted curve at half-maximal effect.
SMILES,MCF10A rereplic,KB-3-1 tox,PINK1 modulator,SW480 rerep,KB-V1 cytotox,12-LOX inh
O=C(CSc1ncc(-c2ccc(Br)cc2)o1)NC1CCCCC1,.,.,.,.,.,5%
COc1ccc(CCNC(=O)c2c(O)nc3c(C)cccn3c2=O)cc1OC,.,i,1%,.,6.5µM*,-17%
COc1ccccc1N1CCN(C(=O)C(NS(=O)(=O)c2cccs2)c2ccccc2)CC1 (configuration not stated),-4%,i,-1%[38.3 µM],-6%,4.6µM*,7%
O=C(c1ccc(C2CCCNC2)cc1)N1CCC(Oc2cccc(F)c2)CC1 (configuration not stated),.,.,.,.,.,3%
Cc1ccc(F)cc1NC(=O)c1ccn(Cn2nnc(-c3ccccc3)n2)n1,.,.,.,.,.,-26%
CC1CCCN(S(=O)(=O)c2ccc3c(c2)c(=O)nc2ccc(Cl)cn23)C1 (configuration not stated),4.6µM*,i,3%,?,i,-22%
Cc1ccccc1-c1cc(C(=O)NCCc2ccccc2)c2ccccc2n1,.,.,.,.,.,-19%
Cc1cc(C(=O)N/N=C/c2ccc(Cl)c([N+](=O)[O-])c2)c(C)n1-c1ccc(F)cc1,12µM*,5.8µM*,-2%,17%,?,10%
CCNC(=O)N(CC)C[C@H]1N[C@@](C)(C(=O)OC)[C@H]2C(=O)N(Cc3ccccc3)C(=O)[C@@H]12,-5%,i,4%,0.23µM*,i,-59%
Cc1ccc(-c2ccc(C3C(C#N)=C(N)Oc4n[nH]c(C)c43)o2)cc1 (configuration not stated),23µM*,i,-3%,?,26µM*,-13%
O=C(COc1ccc(F)cc1)Nc1ccc2c(=O)c3cccc(F)c3oc2c1,.,.,.,.,.,-28%
FC(F)(F)c1ccc(/C=N/NC(=S)NC2CCCCC2)cc1,18µM*,i,7%,10%,i,-9%
O=C(O)c1ccccc1-c1cc2ccccc2oc1=O,.,.,.,.,.,17%
CN(Cc1ccccn1)C1CCCc2ccccc21 (configuration not stated),.,.,.,.,.,56%[176 µM]
COc1ccc(CCNc2ncnc3c2oc2ccccc23)cc1OC,5%,9.2µM*,.,-4%,2.6µM*,-27%
Cc1ccc2nc(SCC(=O)c3cc(C)n(C)c3C)[nH]c2c1,21%,i,3%,-25%,i,51%
CN(C(=O)CC1C(=O)NCCN1Cc1cccc(F)c1F)C1CCOCC1 (configuration not stated),-11%,.,-2%,-4%,.,7.1µM*
COc1cccc(C2=NN(C(=O)c3cccs3)C(c3ccc4nccnc4c3)C2)c1 (configuration not stated),.,.,.,.,.,-3%
C=CCNC(=S)N1CCN(c2ccc([N+](=O)[O-])cc2)CC1,11%,i,-2%,-4%,15µM*,?
COCCNC(=O)C(=O)c1c(-c2ccccc2)[nH]c2ccccc12,-8%,i,0%,-5%,i,32%
COc1ccc(C(CNC(=O)c2nn(Cc3ccccc3)c(=O)c3ccccc23)N2CCCC2)cc1 (configuration not stated),.,.,.,.,.,-10%
O=C(CSc1ccc2c(c1)OCCO2)Nc1ncc(Cl)cc1Cl,-1%,i,1%[38.3 µM],-7%,21µM*,?
Cc1csc(NC(=O)c2cc3c(s2)CCCC3)n1,-8%,i,1%,10%,i,?
Cc1cc(S(=O)(=O)NCCO)c(C(C)C)cc1Br,.,.,.,.,.,3%
Cc1ccc(S(=O)(=O)N2CCN(C(=O)c3ccc(N4CCCC4)c([N+](=O)[O-])c3)CC2)cc1,2%,i,0%,?,?,-17%
SMILES,MCF10A rereplic,KB-3-1 tox,PINK1 modulator,SW480 rerep,KB-V1 cytotox,12-LOX inh
C/C(=N\NC(N)=S)C1(C)CCCCC1,15%,i,-2%,426%,i,?
COc1ccc(C(=O)N2CCCC(C(=O)Nc3ccc(C)cc3)C2)c2ccccc12 (configuration not stated),.,.,.,.,.,31%
N#Cc1ccnc(Sc2ccc(F)cc2)c1,.,.,.,.,.,53%
CCCc1ccc(Oc2cc(-n3ncc(C(C)=O)c3C)nc(C)n2)cc1,.,.,.,.,.,12%
c1csc(CNc2ncncc2-c2ccc3c(c2)OCO3)c1,.,.,8%,.,.,28µM*
COC(=O)C1=C(C)OC(N)=C(C#N)C1c1ccc(-c2ccccc2)cc1 (configuration not stated),.,.,.,.,.,35µM*
O=c1c(Cl)c(NCc2ccccc2Cl)cnn1C12CC3CC(CC(C3)C1)C2,?,?,?,?,18µM*,-20%
N#Cc1c(SCC(N)=O)nc2c(c1-c1cccs1)CCCC2,.,.,.,.,.,-13%
Cc1nc2cc(NS(=O)(=O)c3ccccc3Cl)ccc2o1,.,.,.,.,.,-7%
COc1ccccc1N1CCN(Cc2cc(=O)oc3cc(O)c(Cl)cc23)CC1,.,.,.,.,.,-11%
O=C(Nc1ccc(N2CCN(C(=O)c3ccco3)CC2)c(Cl)c1)c1cc2ccccc2o1,9.2µM*,?,-2%,?,i,4%
Cn1c(N)c(C(=O)COC(=O)c2ccc(Cl)c(S(=O)(=O)N3CCCCC3)c2)c(=O)n(C)c1=O,?,i,2%,22%,21µM*,-5%
Cc1cccc(NC(=O)c2cc(-c3ccccn3)nc3ccccc23)c1C,?,?,3%,16%,10µM*,-9%
OCCN1CCN(c2nc(-c3ccccc3)c3cc(Br)ccc3n2)CC1,18µM*,i,0%,21µM*,i,-23%
Cc1ccc(-c2noc(Cn3nc(C)c(S(=O)(=O)N4CCc5ccccc54)c3C)n2)cc1,.,.,.,.,.,-2%
COc1ccc(N(CC(=O)NC2CCCCCC2)S(=O)(=O)c2c(C)nn(C)c2C)cc1,6%,?,-4%,9%,8.2µM*,?
Cc1ccc(S(=O)(=O)Oc2ccc3ccc(O)cc3c2)cc1,1µM*,i,13%,-17%,?,0%
CC(=O)Nc1cc(C(=O)N2CCc3ccccc3C2)ccc1Sc1ccc(C)cc1,21µM*,i,0%,2%,?,0%

# Screening data (PubChem)
